The supplement of paper PMC10849652
Of roughly 7,900 targets only a part is listed; those with a hit were picked by preference. About 0.6% of all pairs of compound and target were hits.

Legend:
Assay in all cases: log2 fold change, soluble protein after heating vs DMSO (PISA); higher = thermal stabilisation; K562 cells, 10 uM, 30 min; active = over 0.2 and 3.5 SD of the protein, either way, in both replicates (recomputed)
[1] = compound: C1COCCN1CCN2C3=CC=CC=C3N=C2NC(=O)C4=CC(=CC=C4)[N+](=O)[O-] [IRAK-1-4 Inhibitor I]
In short: (§1)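 Quantification of soluble protein used TMTpro 16plex LC-MS/MS, with channel sums equalised. Samples were the supernatant after 21,000xg for 90 min of pooled aliquots from K562 cells (2×10^6 cells/mL) treated with 10 μM compound for 30 min, heated for 3 min over 48°C-58°C, and extracted in PBS with 0.5% NP-40 at 4°C. Values, from duplicates, describe thermal stability against control samples on a log2 fold-change scale.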

[2] = compound: C=CC(=O)N1CCC[C@@H](n2nc(-c3ccc(Oc4ccccc4)cc3)c3c(N)ncnc32)C1 [ibrutinib]
In short: as §1

[3] = compound: CC(=O)c1cnc2ccc(-c3cc(Cl)c(O)c(Cl)c3)nc2c1N[C@H]1CC[C@H](CN(C)C)CC1
In short: as §1

[4] = compound: CC(C)(C)Cn1c(N)nc2ccc(-c3[nH]c(C(C)(C)C)nc3-c3ccc(F)cc3)nc21 [ralimetinib]
In short: as §1

[5] = compound: CC(C)(O)CC(=O)NCCn1ccc2ncnc(Nc3ccc(Oc4cccc(C(F)(F)F)c4)c(Cl)c3)c21
In short: as §1

[6] = compound: CC(C)C1=C2N=C(C=C(N2N=C1)NCC3=CC=CC=C3)NCCCCCCN
In short: as §1

[7] = compound: CC(C)C[C@@H](C=O)NC(=O)[C@H](CC(C)C)NC(=O)[C@H](CC(C)C)NC(=O)OCc1ccccc1
In short: as §1

[8] = compound: CC(C)N(C[C@H]1O[C@@H](n2cnc3c(N)ncnc32)[C@H](O)[C@@H]1O)[C@H]1C[C@@H](CCc2nc3cc(C(C)(C)C)ccc3[nH]2)C1 [pinometostat]
In short: as §1

[9] = compound: CC1=C(C(CC(=O)N1)C2=CC=C(C=C2)C(F)(F)F)C(=O)NC3=C(C=C4C(=C3)C=NN4)F
In short: as §1

[10] = compound: CC1=C(C2=C(C=C1)C(=O)C3=CC=CC=C3N2CCCN)C
In short: as §1

[11] = compound: CC1=C(C=C(C=C1)NC(=O)C2=CC(=CC=C2)C(C)(C)C#N)NC3=CC4=C(C=C3)N=CN(C4=O)C
In short: as §1

[12] = compound: CC1=C(C=C(C=C1)NC(=O)C2=CC(=CC=C2)N(C)C)NC(=O)C3=CC=C(C=C3)O
In short: as §1

[13] = compound: CC1=CC=C(C=C1)SC2=C3C=C(SC3=CN=C2)C(=O)N
In short: as §1

[14] = compound: CC1=NC(=CC=C1)C2=C(N=C(N2)C(C)(C)C)C3=CC4=NC=CN=C4C=C3
In short: as §1

[15] = compound: CCCCN(Cc1ccc(C(=O)NO)cc1)C(=O)Nc1ccccc1 [Nexturastat A]
In short: as §1

[16] = compound: CCCS(=O)(=O)Nc1ccc(F)c(C(=O)c2c[nH]c3ncc(-c4ccc(Cl)cc4)cc23)c1F [vemurafenib]
In short: as §1

[17] = compound: CCCS(=O)(=O)Nc1ccc(F)c(C(=O)c2c[nH]c3ncc(Cl)cc23)c1F
In short: as §1

[18] = compound: CCCc1cc(C)[nH]c(=O)c1CNC(=O)c1cc(-c2ccnc(N3CCN(C)CC3)c2)cc2c1cnn2C(C)C
In short: as §1

[19] = compound: CCN(CC)Cc1ccc2cc(COC(=O)Nc3ccc(C(=O)NO)cc3)ccc2c1 [givinostat]
In short: as §1

[20] = compound: CCN(CCCOc1ccc2c(Nc3cc(CC(=O)Nc4cccc(F)c4)[nH]n3)ncnc2c1)CCOP(=O)(O)O [barasertib]
In short: as §1

Measured: log2 fold change

CALCOCO2 isoform 4 (UniProt Q13137)
Sequence of UniProt Q13137 (Q13137 whole entry, looked up): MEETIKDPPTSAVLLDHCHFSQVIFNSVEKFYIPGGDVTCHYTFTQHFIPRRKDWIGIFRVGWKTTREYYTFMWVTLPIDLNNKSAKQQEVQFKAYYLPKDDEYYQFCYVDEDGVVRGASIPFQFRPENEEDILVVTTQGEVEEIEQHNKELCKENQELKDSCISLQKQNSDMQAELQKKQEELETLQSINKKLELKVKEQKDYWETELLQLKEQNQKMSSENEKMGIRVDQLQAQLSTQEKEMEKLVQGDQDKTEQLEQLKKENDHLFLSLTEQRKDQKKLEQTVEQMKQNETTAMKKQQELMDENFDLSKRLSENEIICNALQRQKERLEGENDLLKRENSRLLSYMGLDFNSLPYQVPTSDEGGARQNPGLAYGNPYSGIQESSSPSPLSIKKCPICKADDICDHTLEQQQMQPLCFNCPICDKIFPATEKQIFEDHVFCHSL
inactive: [1] 0.004 | [2] -0.016 | [3] -0.09 | [4] 0.045 | [5] -0.005 | [7] 0.115 | [8] 0.054 | [9] 0.045 | [10] -0.065 | [11] -0.005 | [12] -0.008 | [13] 0.006 | [14] 0.012 | [15] 0.019 | [16] 0.012 | [17] -0.037 | [18] -0.052 | [19] 0 | [20] 0.022
active: [6] -0.599

COQ7 (UniProt Q99807)
Sequence of UniProt Q99807 (Q99807 whole entry, looked up): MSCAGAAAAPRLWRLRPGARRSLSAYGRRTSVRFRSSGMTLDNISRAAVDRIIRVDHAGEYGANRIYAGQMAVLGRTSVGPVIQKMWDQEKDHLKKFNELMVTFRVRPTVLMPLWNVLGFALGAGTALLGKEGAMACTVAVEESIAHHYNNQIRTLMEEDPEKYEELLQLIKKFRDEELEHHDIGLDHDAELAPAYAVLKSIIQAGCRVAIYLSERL
inactive: [1] 0.08 | [2] 0.021 | [3] -0.064 | [4] -0.03 | [5] 0.01 | [6] -0.034 | [7] 0 | [8] -0.016 | [9] -0.018 | [10] -0.035 | [11] 0.028 | [12] 0.086 | [13] 0.02 | [14] 0.018 | [15] -0.068 | [16] -0.002 | [17] -0.061 | [18] -0.034 | [19] -0.091 | [20] 0.023

CPSF3 (UniProt Q9UKF6)
Sequence of UniProt Q9UKF6 (Q9UKF6 whole entry, looked up): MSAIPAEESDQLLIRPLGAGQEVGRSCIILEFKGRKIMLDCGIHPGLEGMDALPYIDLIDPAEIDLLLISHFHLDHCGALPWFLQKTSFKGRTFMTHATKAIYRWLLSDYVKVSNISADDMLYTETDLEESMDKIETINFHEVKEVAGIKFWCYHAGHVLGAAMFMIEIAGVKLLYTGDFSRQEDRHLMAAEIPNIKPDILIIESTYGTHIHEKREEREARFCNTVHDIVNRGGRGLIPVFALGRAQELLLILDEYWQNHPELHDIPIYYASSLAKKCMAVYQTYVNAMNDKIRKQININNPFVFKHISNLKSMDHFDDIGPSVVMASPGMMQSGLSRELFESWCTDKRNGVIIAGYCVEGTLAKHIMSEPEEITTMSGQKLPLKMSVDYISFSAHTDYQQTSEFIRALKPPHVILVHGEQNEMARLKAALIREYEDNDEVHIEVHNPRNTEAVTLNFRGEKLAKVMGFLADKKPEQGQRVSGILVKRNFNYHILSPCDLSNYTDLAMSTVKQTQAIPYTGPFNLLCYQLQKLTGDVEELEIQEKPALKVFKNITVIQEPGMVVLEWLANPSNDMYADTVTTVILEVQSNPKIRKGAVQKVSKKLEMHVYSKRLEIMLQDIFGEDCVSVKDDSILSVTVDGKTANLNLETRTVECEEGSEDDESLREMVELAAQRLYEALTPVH
inactive: [1] -0.044 | [2] -0.04 | [3] 0.026 | [4] -0.006 | [5] 0.028 | [6] -0.052 | [7] 0.035 | [8] 0.036 | [9] -0.025 | [10] -0.013 | [11] -0.014 | [12] 0.005 | [13] -0.006 | [14] -0.012 | [15] -0.085 | [16] 0.017 | [17] 0.063 | [18] -0.001 | [19] -0.03 | [20] 0.022

CTBS (UniProt Q01459)
Sequence of UniProt Q01459 (Q01459 whole entry, looked up): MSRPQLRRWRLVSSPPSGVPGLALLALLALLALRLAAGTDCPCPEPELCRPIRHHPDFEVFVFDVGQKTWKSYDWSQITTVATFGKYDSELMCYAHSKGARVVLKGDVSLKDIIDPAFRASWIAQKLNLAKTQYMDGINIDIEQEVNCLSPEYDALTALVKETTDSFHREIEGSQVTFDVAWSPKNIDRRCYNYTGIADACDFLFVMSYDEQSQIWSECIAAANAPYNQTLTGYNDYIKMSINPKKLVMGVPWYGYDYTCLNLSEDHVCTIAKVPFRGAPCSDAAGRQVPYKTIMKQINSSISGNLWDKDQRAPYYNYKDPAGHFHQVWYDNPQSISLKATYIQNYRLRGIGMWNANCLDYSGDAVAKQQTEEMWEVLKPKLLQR
inactive: [1] 0.073 | [2] 0.067 | [3] -0.082 | [4] -0.035 | [5] 0.018 | [6] -0.151 | [7] -0.028 | [8] -0.009 | [9] 0.1 | [10] -0.061 | [11] 0.206 | [12] 0.014 | [13] -0.026 | [14] -0.065 | [15] 0.043 | [16] 0.093 | [17] -0.017 | [18] 0.017 | [19] 0.039 | [20] 0.03

COMMD2 (UniProt Q86X83)
Sequence of UniProt Q86X83 (Q86X83 whole entry, looked up): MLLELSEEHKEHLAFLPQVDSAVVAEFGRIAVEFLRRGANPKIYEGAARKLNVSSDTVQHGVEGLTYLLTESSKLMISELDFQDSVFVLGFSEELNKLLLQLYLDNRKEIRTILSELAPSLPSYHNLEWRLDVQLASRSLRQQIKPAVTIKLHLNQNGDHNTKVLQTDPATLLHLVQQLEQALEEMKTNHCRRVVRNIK
inactive: [1] -0.009 | [2] -0.038 | [3] -0.119 | [4] -0.023 | [5] -0.179 | [6] -0.271 | [7] 0.007 | [8] 0.037 | [9] 0.008 | [10] 0.01 | [11] -0.014 | [12] -0.051 | [13] 0.007 | [14] 0.035 | [15] 0.022 | [16] 0.023 | [17] 0.159 | [18] 0.019 | [19] 0.11 | [20] 0.053

CERT isoform 3 (UniProt Q9Y5P4)
Sequence of UniProt Q9Y5P4 (Q9Y5P4 whole entry, looked up): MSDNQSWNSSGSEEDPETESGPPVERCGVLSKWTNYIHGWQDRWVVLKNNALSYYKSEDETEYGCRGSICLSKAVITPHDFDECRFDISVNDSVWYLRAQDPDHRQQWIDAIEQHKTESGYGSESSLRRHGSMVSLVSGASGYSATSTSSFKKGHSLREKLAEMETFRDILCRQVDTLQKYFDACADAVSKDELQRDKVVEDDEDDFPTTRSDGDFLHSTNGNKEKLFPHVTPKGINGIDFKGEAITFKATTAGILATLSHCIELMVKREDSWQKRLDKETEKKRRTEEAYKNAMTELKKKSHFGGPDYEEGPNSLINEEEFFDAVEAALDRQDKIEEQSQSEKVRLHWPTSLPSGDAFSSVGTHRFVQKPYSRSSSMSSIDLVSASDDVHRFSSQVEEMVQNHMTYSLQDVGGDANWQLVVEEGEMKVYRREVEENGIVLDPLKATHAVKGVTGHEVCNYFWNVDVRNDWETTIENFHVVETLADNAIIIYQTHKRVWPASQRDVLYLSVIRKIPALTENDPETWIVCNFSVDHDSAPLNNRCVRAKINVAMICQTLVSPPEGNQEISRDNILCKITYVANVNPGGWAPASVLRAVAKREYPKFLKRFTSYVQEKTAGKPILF
inactive: [1] -0.052 | [2] 0.017 | [4] 0.038 | [5] 0.166 | [6] 0.103 | [7] 0.005 | [8] 0.026 | [9] -0.048 | [10] -0.033 | [11] 0.154 | [12] -0.103 | [13] -0.039 | [14] -0.001 | [15] -0.048 | [16] 0.101 | [17] 0.061 | [18] 0.02 | [19] -0.027 | [20] -0.002
active: [3] -0.382

CDKN2AIP (UniProt Q9NXV6)
inactive: [1] -0.057 | [2] 0.039 | [3] 0.062 | [4] 0.059 | [5] 0.01 | [6] 0.056 | [7] -0.04 | [8] 0.032 | [9] -0.056 | [11] 0.046 | [12] -0.01 | [13] -0.076 | [14] 0.008 | [15] 0.052 | [16] 0.043 | [17] -0.053 | [18] 0.023 | [19] 0.012 | [20] -0.017
active: [10] 0.241

CETN2 (UniProt P41208)
Sequence of UniProt P41208 (P41208 whole entry, looked up): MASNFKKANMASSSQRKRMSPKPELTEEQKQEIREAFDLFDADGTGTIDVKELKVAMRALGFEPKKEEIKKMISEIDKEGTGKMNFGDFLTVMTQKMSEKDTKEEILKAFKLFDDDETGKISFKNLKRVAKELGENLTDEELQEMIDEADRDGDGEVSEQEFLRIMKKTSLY
active: [17] -0.335
inactive: [1] -0.067 | [2] 0.006 | [3] -0.019 | [4] -0.012 | [5] 0.074 | [6] 0.17 | [7] 0.043 | [8] 0.011 | [9] 0.075 | [10] -0.045 | [11] -0.015 | [12] -0.016 | [13] -0.146 | [14] -0.071 | [15] -0.188 | [16] -0.008 | [18] -0.034 | [19] -0.034 | [20] -0.013

CHKA (UniProt P35790)
Sequence of UniProt P35790 (P35790 whole entry, looked up): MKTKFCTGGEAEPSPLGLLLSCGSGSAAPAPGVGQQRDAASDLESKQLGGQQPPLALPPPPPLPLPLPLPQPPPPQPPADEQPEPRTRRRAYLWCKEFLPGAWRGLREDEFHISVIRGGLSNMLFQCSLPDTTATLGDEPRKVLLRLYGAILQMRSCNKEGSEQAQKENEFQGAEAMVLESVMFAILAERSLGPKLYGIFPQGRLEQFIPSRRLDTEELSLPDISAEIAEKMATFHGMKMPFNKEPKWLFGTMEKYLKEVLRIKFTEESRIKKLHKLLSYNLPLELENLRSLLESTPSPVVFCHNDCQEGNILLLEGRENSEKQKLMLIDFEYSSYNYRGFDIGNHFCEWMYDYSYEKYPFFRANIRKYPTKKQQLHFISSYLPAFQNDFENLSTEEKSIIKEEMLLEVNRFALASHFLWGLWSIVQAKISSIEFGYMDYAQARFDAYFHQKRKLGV
inactive: [1] -0.034 | [2] 0 | [3] 0.085 | [4] 0.006 | [5] 0.057 | [6] 0.113 | [7] 0.019 | [8] 0.088 | [9] -0.061 | [10] 0.079 | [11] -0.011 | [12] -0.048 | [13] -0.125 | [14] 0.033 | [15] 0.036 | [16] -0.017 | [17] 0.019 | [18] -0.164 | [20] 0.05
active: [19] 0.334

CDC42BPA isoform 6 (UniProt Q5VT25)
inactive: [1] -0.025 | [2] -0.09 | [4] 0.094 | [5] -0.02 | [6] -0.193 | [7] 0.043 | [8] 0.029 | [9] -0.192 | [10] 0.132 | [11] 0.151 | [12] -0.079 | [13] 0.01 | [14] -0.015 | [15] 0.123 | [16] 0.004 | [17] 0.141 | [18] -0.013 | [19] 0.051 | [20] 0.04
active: [3] -1.07

CCDC59 (UniProt Q9P031)
Sequence of UniProt Q9P031 (Q9P031 whole entry, looked up): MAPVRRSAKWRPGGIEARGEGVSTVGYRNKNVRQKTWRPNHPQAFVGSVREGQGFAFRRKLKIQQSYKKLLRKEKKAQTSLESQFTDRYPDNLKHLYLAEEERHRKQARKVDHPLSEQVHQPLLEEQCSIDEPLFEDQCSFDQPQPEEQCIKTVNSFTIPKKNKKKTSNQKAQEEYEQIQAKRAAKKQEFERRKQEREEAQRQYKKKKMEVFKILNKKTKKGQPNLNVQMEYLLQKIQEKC
inactive: [1] -0.083 | [2] -0.051 | [3] 0.224 | [4] 0.28 | [5] -0.073 | [6] 0.093 | [7] 0.197 | [8] 0.233 | [9] 0.036 | [10] -0.468 | [11] -0.067 | [12] -0.017 | [13] -0.144 | [14] -0.213 | [16] -0.037 | [17] 0.008 | [18] 0.113 | [19] 0.086 | [20] -0.013
active: [15] 0.549

CS (UniProt O75390)
Sequence of UniProt O75390 (O75390 whole entry, looked up): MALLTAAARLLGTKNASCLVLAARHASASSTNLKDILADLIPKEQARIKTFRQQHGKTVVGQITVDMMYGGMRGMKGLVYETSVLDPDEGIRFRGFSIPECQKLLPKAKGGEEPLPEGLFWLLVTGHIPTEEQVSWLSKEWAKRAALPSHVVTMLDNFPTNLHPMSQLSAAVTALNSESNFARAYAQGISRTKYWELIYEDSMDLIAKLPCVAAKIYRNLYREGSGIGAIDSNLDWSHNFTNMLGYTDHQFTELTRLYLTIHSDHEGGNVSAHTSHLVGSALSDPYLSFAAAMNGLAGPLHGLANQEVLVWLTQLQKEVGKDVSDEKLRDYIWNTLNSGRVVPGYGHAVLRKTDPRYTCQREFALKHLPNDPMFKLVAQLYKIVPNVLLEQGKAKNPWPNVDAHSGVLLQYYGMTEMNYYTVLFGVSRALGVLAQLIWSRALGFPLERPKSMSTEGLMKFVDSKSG
inactive: [1] 0.02 | [2] -0.004 | [3] 0.002 | [4] -0.04 | [5] -0.178 | [6] -0.148 | [7] -0.069 | [8] -0.05 | [9] 0.02 | [10] 0.008 | [11] -0.026 | [12] -0.002 | [13] 0.014 | [14] 0.07 | [15] -0.125 | [16] 0.023 | [17] 0.033 | [18] 0 | [19] -0.041 | [20] 0.027

CDK1 (UniProt P06493)
Sequence of UniProt P06493 (P06493 whole entry, looked up): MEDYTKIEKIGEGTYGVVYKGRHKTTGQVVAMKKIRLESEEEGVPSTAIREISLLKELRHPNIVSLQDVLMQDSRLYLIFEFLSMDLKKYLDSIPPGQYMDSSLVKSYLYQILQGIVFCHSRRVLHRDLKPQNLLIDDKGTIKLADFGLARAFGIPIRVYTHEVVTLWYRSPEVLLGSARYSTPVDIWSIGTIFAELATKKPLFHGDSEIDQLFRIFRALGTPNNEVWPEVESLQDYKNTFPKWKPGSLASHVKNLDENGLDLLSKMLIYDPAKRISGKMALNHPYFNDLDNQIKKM
active: [3] -0.401
inactive: [1] 0 | [2] -0.046 | [4] -0.031 | [5] -0.051 | [6] -0.02 | [7] 0.051 | [8] 0 | [9] 0.012 | [10] -0.021 | [11] 0.017 | [12] -0.017 | [13] 0.004 | [14] 0.036 | [15] -0.015 | [16] 0.029 | [17] 0.02 | [18] 0.001 | [19] 0.048 | [20] 0.001

CDK6 (UniProt Q00534)
Sequence of UniProt Q00534 (Q00534 whole entry, looked up): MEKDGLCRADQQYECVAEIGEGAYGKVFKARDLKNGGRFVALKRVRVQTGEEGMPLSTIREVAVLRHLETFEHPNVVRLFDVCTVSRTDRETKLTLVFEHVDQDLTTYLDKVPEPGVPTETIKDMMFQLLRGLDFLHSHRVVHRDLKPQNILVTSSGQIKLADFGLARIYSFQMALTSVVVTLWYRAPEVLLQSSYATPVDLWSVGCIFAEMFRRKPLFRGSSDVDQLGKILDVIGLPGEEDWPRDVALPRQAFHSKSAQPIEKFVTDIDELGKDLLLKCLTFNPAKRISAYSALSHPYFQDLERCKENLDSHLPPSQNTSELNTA
inactive: [1] -0.014 | [2] 0.031 | [3] 0.107 | [4] 0.009 | [5] -0.009 | [6] -0.026 | [7] 0.086 | [8] 0.062 | [9] 0.02 | [10] -0.019 | [11] -0.037 | [12] 0.01 | [13] 0.044 | [14] 0 | [15] 0.032 | [16] 0.002 | [17] -0.024 | [18] -0.027 | [19] -0.019 | [20] -0.018

CSNK2A2 (UniProt P19784)
Sequence of UniProt P19784 (P19784 whole entry, looked up): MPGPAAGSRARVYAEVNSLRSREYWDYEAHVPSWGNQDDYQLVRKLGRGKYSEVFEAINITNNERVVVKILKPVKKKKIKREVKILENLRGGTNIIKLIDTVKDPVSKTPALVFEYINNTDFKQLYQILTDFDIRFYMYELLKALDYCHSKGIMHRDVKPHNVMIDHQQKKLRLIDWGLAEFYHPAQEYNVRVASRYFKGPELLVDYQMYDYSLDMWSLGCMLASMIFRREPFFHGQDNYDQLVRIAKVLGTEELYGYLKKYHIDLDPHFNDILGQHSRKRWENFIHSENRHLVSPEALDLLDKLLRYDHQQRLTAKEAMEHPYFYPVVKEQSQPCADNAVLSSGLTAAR
active: [3] 0.585 | [10] 0.235
inactive: [1] 0.033 | [2] 0.006 | [4] 0.001 | [5] -0.065 | [6] 0.026 | [7] -0.029 | [8] 0.149 | [9] 0.009 | [11] -0.037 | [12] 0.009 | [13] 0.021 | [14] 0.005 | [15] 0.004 | [16] 0 | [17] 0.08 | [18] -0.035 | [19] 0.03 | [20] 0.003
